Consider 40 compounds from PubChem BioAssay (NCATS).

Records with an inconclusive call do not appear. Values without a mark were called inactive. Active and inactive are the calls of the source. The call rests on the fitted dose curve; in most records, active means well fitted inhibition curve with a large enough effect; inconclusive means small, poorly fitted or top-dose-only effect; inactive means flat fitted curve, though single readings scatter. *1 amine or outer side, *2 acyl side, *3 side chain or, on linkers, in order; H or OH if unused. Where a SMILES comes first, the peptide text is derived from it. Bridges are numbered along the chain shown (N, C = ends). [ ]: non-standard residue; d: D form. PhLac = O=C(O)[CH](O)Cc1ccccc1; NMeV = CN[CH](C(=O)O)C(C)C; X6 = O=C(CCC[*:2])[*:1]

The target of the assay is Glutathione peroxidase 1 (Homo sapiens) (UniProt P07203). Nature of the assay: Primary qHTS Assay for Inhibitors of Recombinant Selenoprotein Glutathione Peroxidase 1 (GPX1) (AID 1845191). Further: nearly all actives have a fitted effect of over 65% in size. Conditions: recombinant GPX1, GR-coupled NADPH fluorescence, 15 min; series mostly up to 48.8 µM; activity, negative = inhibition: at the top concentration. The source says: Assay Provider: Elias S.J. Arner MD PhD.
Sequence of Glutathione peroxidase 1 (Homo sapiens) (P07203 whole entry, looked up): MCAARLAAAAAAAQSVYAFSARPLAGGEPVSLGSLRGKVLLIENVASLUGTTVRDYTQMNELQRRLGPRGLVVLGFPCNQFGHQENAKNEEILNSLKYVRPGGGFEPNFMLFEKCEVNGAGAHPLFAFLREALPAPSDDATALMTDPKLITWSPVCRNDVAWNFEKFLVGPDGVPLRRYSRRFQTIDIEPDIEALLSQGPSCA
Department of Medical Biochemistry and Biophysics
Karolinska Institutet, Solna, Stockholm, Sweden
Selenoprotein glutathione peroxidases (GPX), like the ubiquitously expressed GPX1 and the ferroptosis modulator GPX4, enact their antioxidant activities by reducing hydroperoxides using glutathione. […] GPX1 and GPX4 inhibitors have thus shown promise as anti-cancer agents. Existing inhibitors are often promiscuous, or modulate GPX activity only indirectly, so novel direct inhibitors identified through screening against GPX1 and GPX4 could be valuable. Here, we developed optimized glutathione reductase (GR)-coupled GPX assays for the biochemical high-throughput screen (HTS) of almost 12,000 compounds with known mechanisms of action. Initial hits were triaged using a GR counter-screen, assessed for isoform specificity using a separate GPX2 assay, and were assessed for general selenocysteine-targeting activity using a thioredoxin reductase (TXNRD1) assay. With this suite of assays, we identified novel GPX1/GPX2- and GPX4-specific inhibitors and can here present a validated pipeline for future discovery research for selenoprotein-targeting agents.
SEQUENCE No. (e.g., 1, 2, 3, etc.); […] (e.g., Cells, Incubation, Reagent, etc.); VALUE; DESCRIPTION.
1; Reagent 1; 3 uL; GPx1 enzyme or no enzyme control in 1536-well, black, solid Greiner assay plate.
2; Compound; 25 nL; Kalypsis pin tool (Wako USA) equipped with a 1536-well pin head.
3; Incubation; 30 min; room temperature.
4; Reagent 2; 1 uL; 10 nM GPX1, 1 mM GSH, 0.5 mM CHP, 0.5 mM NADPH, 100 nM GR, 0.01% BSA substrate
5; Detection; Fluorescence; ViewLux microplate reader, excitation 340 nm and emission 450 nm.
6; Incubation; 15 min; room temperature.
7; Detection; Fluorescence; ViewLux microplate reader, excitation 340 nm and emission 450 nm.
NOTES (numbers refer to Sequence numbers above)
1. 3 uL of 16.66 nM GPX1 and 0.016% BSA in assay buffer (50 mM Tris-HCl, 2 mM EDTA (pH 7.5), 150 mM NaCl) was added to columns 3-48 of 1536-well assay plates using a BioRAPTR Flying Reagent Dispenser (Let's Go Robotics (LGR), Carlsbad, CA). A no-enzyme control (0.01% BSA in TES assay buffer) was added to columns 1-2.
2. 25 nL of test compounds and DMSO controls were added to each well with a pin tool (Kalypsys).
3. The assay plates were incubated for 30 minutes at room temperature.
4. 1 uL of master mix (500 nM glutathione reductase (GR), 5 mM reduced glutathione (GSH), 2.5 mM NADPH in assay buffer) was added. 1 uL of cumene hydroperoxide (CHP) ([2.5 mM] in 50% EtOH) was then added within 5 minutes to initiate the reaction. Final concentrations were: 10 nM GPX1, 1 mM GSH, 0.5 mM CHP, 0.5 mM NADPH, 100 nM GR, 0.01% BSA.
5. Initial fluorescence readout (t=0) at 340/450 nm was measured using a ViewLux multimodal detector (PerkinElmer, Waltham, MA).
7. Endpoint fluorescence readout (t=15) at 340/450 nm was measured 15 min after room temperature incubation.
(In general: Quantitative high-throughput screening tests each substance at several concentrations.)
Turning to `CC(=O)O[C@H](C[C@@H](C)[C@H]1C(=O)[C@H](O)[C@@]2(C)[C@@H]3CCC4C(C)(C)[C@@H](O[C@@H]5OC[C@H](O)[C@H](O)[C@H]5O)CC[C@@]45C[C@@]35CC[C@]12C)[C@@H]1OC1(C)C` (stereo not given in full), the “outcome” value was “inactive [at 15.3 µM]”. Consider `CCOc1ccc2c(c1)C(C)=CC(C)(C)N2`, for which the “activity, negative = inhibition” value is -5.83% [at 98.3 µM]. With `CC1(C)CC2C3=CCC4C5(C)CCC(OC6OC(CO)C(O)C(OC7OC(CO)C(O)C(OC8OC(CO)C(O)C(OC9OC(COC%10OC(CO)C(O)C(O)C%10O)C(O)C(O)C9O)C8O)C7O)C6O)C(C)(C)C5CCC4(C)C3(C)CCC2(C(=O)O)CC1O` (stereo not given), the activity, negative = inhibition was -11.7% [at 9.52 µM]. The same measure, in the same setting: then `COc1cc(O[C@@H]2O[C@H](CO)[C@@H](O)[C@H](O)[C@H]2O)c(CCC(=O)OC[C@H]2O[C@@H](Oc3cc(OC)c(C4OC(=O)C(C)(O)C4O)cc3CCC(=O)O)[C@H](O)[C@@H](O)[C@@H]2O)cc1C1OC(=O)C(C)(O)C1O` (stereo not given in full), with 3.3% [at 15.3 µM]; and `CCOc1ccc(C(Nc2ccccn2)c2ccc3ccc(C)nc3c2O)cc1C` (stereo not given), with -13.8%. For the compound `CC(C)=CCc1ccc(Oc2c(O)cc(C)cc2CO)c(C(=O)O)c1O`, the “activity, negative = inhibition” value is -3.92% [at 27.7 µM].

With `CC1=CC(=O)C2C(C)(C)CC(O)CC2(C)C1CO` (stereo not given), the result was inactive. As to `CC(=O)O[C@@H]1[C@H]2[C@@H](OC(=O)c3ccccc3)[C@@H](C)C[C@]2(O)[C@H](OC(C)=O)[C@@]2(C)[C@@H]3CC(C)(C)C(=O)[C@]3(OC(C)=O)C[C@@]12C`, the “outcome” value is “inactive [at 15.3 µM]”. With `CCCn1cnc2c(NCc3ccccc3)nc(N[C@H](CC)CO)nc21`, the “activity, negative = inhibition” value is 4.44%. The same measure, in the same setting: then `C=C1C(=O)OC2/C=C(\C)CC/C=C(\C(=O)O)CC/C=C(\C)CCC12` (stereo not given), with 4.73% [at 27.7 µM].

In the case of `COc1cc(C2Oc3c(OC)cc(/C=C/C(=O)OC[C@H]4O[C@@H](OC(C)(C)C(=O)O)[C@H](O)[C@@H](O)[C@@H]4O)cc3C2CO)ccc1O` (stereo not given in full), the “activity, negative = inhibition” value is -0.18% [at 15.3 µM].

In the case of `CC/C=C\C[C@H]1C(=O)C=C[C@@H]1CCCCCCCC(=O)O`, the result was inactive. On to `COC(=O)CC1(O)C(=O)Nc2ccccc21` (stereo not given), for which the “activity, negative = inhibition” value was -9.24%. On to `COC(=O)C1=CO[C@@H](O[C@@H]2O[C@H](CO[C@@H]3O[C@H](COC(=O)/C=C/c4ccc(O)cc4)[C@@H](O)[C@H](O)[C@H]3O)[C@@H](O)[C@H](O)[C@H]2O)[C@@H]2C(CO)=CC[C@H]12`, for which the “activity, negative = inhibition” value is 2.15% [at 15.3 µM]. As to `C1CCN2CC3C[C@@H](CN4CCCC[C@@H]34)[C@H]2C1`, the “activity, negative = inhibition” value was -1.92%. On the same count and under the same terms, for `C=C1CC2C3(C)C(O)CC(=O)C(C)(C)C3C(OC(C)=O)C(OC(C)=O)C2(C)C2C(=O)OC(C)(C(=O)OC)C(=O)C12C` (stereo not given) the value was -9.18% [at 27.7 µM].

With `CCn1nnnc1NCc1ccc(C(C)C)cc1`, the outcome was inactive.

Regarding `CC1OC(OC2C(CO)OC(OCC3OC(OC(=O)C45CCC(C)(C)CC4C4=CCC6C7(C)CCC(OC8OC(C(=O)O)C(O)C(OC9OC(CO)C(O)C(O)C9O)C8O)C(C)(C)C7CCC6(C)C4(C)CC5)C(O)C(O)C3O)C(O)C2O)C(O)C(O)C1O` (stereo not given), the activity, negative = inhibition is -12.7% [at 9.52 µM]. Regarding `CC(C)NC[C@H](O)COc1ccc(CCOCC2CC2)cc1`, the “activity, negative = inhibition” value is 3.09%.

For `C=C1C2=CC(O)C(C)C1(C)CC/C(C)=C/CCC1(C)OC1C2=O` (stereo not given), the “activity, negative = inhibition” value is -8.53% [at 27.7 µM].

Turning to `CNC(=O)[C@H]1O[C@@H](n2cnc3c(NCc4ccc(N)c(I)c4)ncnc32)[C@H](O)[C@@H]1O`, the activity, negative = inhibition was 3.67% [at 9.52 µM]. Turning to `CCOc1cc2ncc(C#N)c(Nc3ccc(OCc4ccccn4)c(Cl)c3)c2cc1NC(=O)/C=C/CN(C)C`, the Potency result is “inactive”. Turning to `CC(C)C(C(=O)N1CCCC1C(=O)O)N(C)C(=O)C(O)Cc1ccccc1` (stereo not given) (H-[PhLac]-[NMeV]-Pro-OH; configuration not given here), the “outcome” value is “inactive [at 27.7 µM]”.

On to `COCCCNCC1COc2ccccc2O1` (stereo not given), for which the “activity, negative = inhibition” value is 3.84%.

Regarding `CC(C)C1=CCC(C)(O)C(OC2OC(CO)C(O)C(O)C2O)C1` (stereo not given), the “activity, negative = inhibition” value was 0.167% [at 27.7 µM].

As to `COC1=CC(=O)C[C@@H](C)[C@]12Oc1cc(OC)cc(OC)c1C2=O`, the “outcome” value is “inactive [at 27.7 µM]”. Regarding `CC1(C)C(=O)C(C)(C)c2cc(C(=O)Nc3ccc(C(=O)O)cc3)ccc21`, the outcome was inactive.

Consider `C=C1[C@H]2[C@H](O[C@@H]3O[C@H](COC(=O)/C=C/c4cc(OC)c(O)c(OC)c4)[C@@H](O)[C@H](O)[C@H]3O)OC=C(C(=O)O)[C@H]2C[C@@H]1O`, for which the “outcome” value was “inactive [at 15.3 µM]”.

On to `COc1ccc(C(OC2OC(CO)C(O)C(O)C2O)C(C)O)cc1` (stereo not given), for which the “outcome” value is “inactive [at 27.7 µM]”.

In the case of `CC1(C)CC[C@]2(C(=O)O)CC[C@]3(C)C(=CCC4[C@@]5(C)C[C@H](O)[C@H](O[C@@H]6OC[C@H](O)[C@H](O)[C@H]6O)[C@@](C)(CO)C5CC[C@]43C)[C@@H]2C1` (stereo not given in full), the “outcome” value is “inactive [at 15.3 µM]”.

As for `COc1cc(/C=C/C(=O)OC[C@H]2O[C@H](O[C@]3(CO)O[C@H](CO)[C@@H](O)[C@@H]3O)[C@H](O)[C@@H](O)[C@@H]2O)cc(OC)c1O`, the “activity, negative = inhibition” value is -14.7% [at 27.7 µM]. On to `CC1(CO)CC2C(O)C(=O)C3(CO)CC3(C)C2C1` (stereo not given), for which the “activity, negative = inhibition” value is -8.49%. `CC[C@H](C)[C@@H]1NC(=O)[C@H](Cc2ccc(OC)cc2)NC(=O)CCCSC[C@@H](C(=O)N2CCC[C@H]2C(=O)N[C@@H](CC(C)C)C(=O)NCC(N)=O)NC(=O)[C@H](CC(N)=O)NC(=O)[C@H](CCC(N)=O)NC1=O` (Y(Me)IQNCPLG-NH2; linker N-5 via X6): the “activity, negative = inhibition” value was -16.8% [at 27.7 µM].

Take `CCn1c2ccccc2c2cc(CNC)ccc21`: the Potency entry is “inactive”. Still for that read-out and setting: for `CN(C)C/C=C/C(=O)Nc1ccc(C(=O)Nc2cccc(Nc3ncc(Cl)c(-c4c[nH]c5ccccc45)n3)c2)cc1` the value was “inactive”. With `OCC1OC(Oc2cc(O)c3c(c2)OC(c2ccc(O)cc2)C(O)C3)C(O)C1O` (stereo not given), the “activity, negative = inhibition” value was 2.74% [at 27.7 µM]. Consider `C=C1CCC2C(C)(COC3OC(COC(=O)CC(=O)O)C(O)C(O)C3O)CCCC2(C)C1CCC1=CCOC1=O` (stereo not given), for which the “outcome” value was “inactive [at 27.7 µM]”. Turning to `CC1CCC2C(C)(C)C(O)CCC2(C)C12Cc1c(O)cc3c(c1O2)CN=C3N` (stereo not given), the “outcome” value is “inactive [at 27.7 µM]”. As for `O=C1CC(c2ccc([N+](=O)[O-])cc2)=NN1c1ccccc1`, the outcome was inactive. For `O=C(O)c1n[nH]c2c1C[C@H]1C[C@@H]21`, the “activity, negative = inhibition” value is 4.06%.
